# This is part of a sample that, as a whole, favours compounds with a hit. Of some 79,000 tested, about 15% had one in any assay. A number with no mark means an inactive call. The source made the active and inactive calls. Cut-off read from the data, not from the text of the source: active = growth inhibition above about 70%; inactive = the rest.
# What was measured:
# [1] = NCI Yeast Anticancer Drug Screen. Data for the sgs1 strain (AID 173);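 note: 0% = growth of vehicle-only control cultures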; conditions: S. cerevisiae sgs1 mutant, active compounds read high
# In short: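 Read-out: yeast growth inhibition relative to vehicle controls, following compound exposure of a strain with a defined DNA repair/cell cycle alteration.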
# [2] = NCI Yeast Anticancer Drug Screen. Data for the mlh1 rad18 strain (AID 175); conditions: S. cerevisiae mlh1 rad18 strain growth inhibition, active compounds read high
# In short: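 Yeast w/ defined DNA-repair lesions; compound exposure; growth vs vehicle controls → % inhibition.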
# [3] = NCI Yeast Anticancer Drug Screen. Data for the rad18 strain (AID 177); conditions: S. cerevisiae rad18 mutant growth inhibition, active compounds read high
# In short: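 Readout: growth inhibition vs vehicle controls. Cells: genetically altered yeast strain, DNA repair defect.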
# [4] = NCI Yeast Anticancer Drug Screen. Data for the wt1 strain (AID 149);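 note: 0% = growth of vehicle-treated wt1 cultures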; conditions: S. cerevisiae wt1 strain (SPY 50644) growth inhibition, active compounds read high
# In short: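 Vehicle-normalised growth inhibition; strain wt1; compound exposure.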
# [5] = NCI Yeast Anticancer Drug Screen. Data for the rad50EPP+ strain (AID 151);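 note: 0% = growth of vehicle-treated control cultures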; conditions: S. cerevisiae rad50 mutant strain, active compounds read high
# In short: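 Growth inhibition read against vehicle controls in rad50EPP+ yeast, a strain altered in DNA damage repair, after compound exposure.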
# [6] = NCI Yeast Anticancer Drug Screen. Data for the mgt1 strain (AID 153); conditions: S. cerevisiae mgt1 mutant growth inhibition, active compounds read high
# In short: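 mgt1 yeast grown with test compound; read-out is growth inhibition versus vehicle-treated cultures.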
# [7] = NCI Yeast Anticancer Drug Screen. Data for the rad50 strain (AID 155);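 note: 0% = growth of vehicle-only cultures of the same strain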; conditions: S. cerevisiae rad50 strain growth inhibition, active compounds read high
# In short: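 A DNA repair-deficient yeast mutant serves as the test organism; compound-induced growth inhibition is calculated against vehicle-treated cells.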
# [8] = NCI Yeast Anticancer Drug Screen. Data for the mec2-1 strain (AID 157); conditions: S. cerevisiae mec2-1 strain, active compounds read high
# In short: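 Yeast mec2-1 mutant treated with compound. Readout: growth inhibition vs vehicle controls.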
# [9] = NCI Yeast Anticancer Drug Screen. Data for the sgs1 mgt1 strain (AID 161);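 note: 0% = growth of cultures given vehicle only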; conditions: S. cerevisiae sgs1 mgt1 strain, active compounds read high
# In short: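 Read-out: growth inhibition vs vehicle controls. Cells: mutant yeast strain deficient in DNA damage repair.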
# [10] = NCI Yeast Anticancer Drug Screen. Data for the CLN2oe strain (AID 163);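 note: 0% = growth of vehicle-only control cultures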; conditions: S. cerevisiae CLN2oe strain, active compounds read high
# In short: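 Read-out: yeast growth inhibition, expressed relative to vehicle-only controls. The strain bears an engineered cell-cycle alteration.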
# [11] = NCI Yeast Anticancer Drug Screen. Data for the cln2 rad14 strain (AID 165);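 note: 0% = growth equal to vehicle treated cultures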; conditions: S. cerevisiae cln2 rad14 strain, active compounds read high
# In short: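 cln2 rad14 yeast strain; compound exposure; growth inhibition read vs vehicle controls.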
# [12] = NCI Yeast Anticancer Drug Screen. Data for the bub3 strain (AID 167); conditions: S. cerevisiae bub3 mutant strain, active compounds read high
# In short: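 Inhibition values come from growth of compound-treated mutant yeast normalised to vehicle-treated controls.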
# [13] = NCI Yeast Anticancer Drug Screen. Data for the wt2 strain (AID 169);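 note: 0% = growth of vehicle-treated yeast cultures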; conditions: S. cerevisiae wt2 strain growth inhibition, active compounds read high
# In short: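 Read-out: growth inhibition versus vehicle-treated control cultures after compound exposure of the yeast strain.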
# [14] = NCI Yeast Anticancer Drug Screen. Data for the mlh1 strain (AID 171);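 note: 0% = growth of vehicle-treated control cultures of the same strain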; conditions: S. cerevisiae mlh1 strain growth inhibition, active compounds read high
# In short: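 Read-out: growth inhibition versus vehicle controls. Strain: engineered yeast with a defined DNA repair or cell cycle defect, compound-treated.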
# [15] = NCI Yeast Anticancer Drug Screen. Data for the rad14 strain (AID 159);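 note: 0% = growth of vehicle-treated control cultures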; conditions: S. cerevisiae rad14 strain growth inhibition, active compounds read high
# In short: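 Vehicle-treated cultures served as the baseline for growth inhibition of a DNA repair-mutant yeast strain exposed to each compound.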
# [16] = at 5.0 µM (retest, dose inferred, filed as 0.5)
# [17] = at 50.0 µM (retest, dose inferred, filed as 5.0)
structure (smiles),measurement,setting,value
N=c1oc2ccccc2cc1-c1nc2ccccc2[nH]1,growth inhibition,[1]; at 1.2 µM,15%
same,growth inhibition,[1]; at 3.7 µM,28%
same,growth inhibition,[1]; at 11.0 µM,41%
same,growth inhibition,[1]; at 33.0 µM,59%
same,growth inhibition,[1]; at 100.0 µM,82% (active)
same,growth inhibition,[2]; [16],6%
same,growth inhibition,[2]; [17],84% (active)
same,growth inhibition,[2]; at 50.0 µM,16.6%
same,growth inhibition,[3]; at 1.2 µM,2%
same,growth inhibition,[3]; at 3.7 µM,5%
same,growth inhibition,[3]; at 11.0 µM,14%
same,growth inhibition,[3]; at 33.0 µM,27%
same,growth inhibition,[3]; at 100.0 µM,71% (active)
CCCCCC(=O)C(C)(c1nc2n(c1O)/C(=N/C(=O)Nc1ccc(Cl)cc1)N=N2)c1nc2n(c1O)/C(=N/C(=O)Nc1ccc(Cl)cc1)N=N2,growth inhibition,[4]; at 1.2 µM,3%
same,growth inhibition,[4]; at 3.7 µM,-4%
same,growth inhibition,[4]; at 11.0 µM,-3%
same,growth inhibition,[4]; at 33.0 µM,1%
same,growth inhibition,[4]; at 100.0 µM,18%
same,growth inhibition,[5]; at 1.2 µM,8%
same,growth inhibition,[5]; at 3.7 µM,16%
same,growth inhibition,[5]; at 11.0 µM,32%
same,growth inhibition,[5]; at 33.0 µM,60%
same,growth inhibition,[5]; at 100.0 µM,79% (active)
same,growth inhibition,[6]; at 1.2 µM,2%
same,growth inhibition,[6]; at 3.7 µM,4%
same,growth inhibition,[6]; at 11.0 µM,-5%
same,growth inhibition,[6]; at 33.0 µM,9%
same,growth inhibition,[6]; at 100.0 µM,57%
same,growth inhibition,[7]; at 1.2 µM,6%
same,growth inhibition,[7]; at 3.7 µM,0%
same,growth inhibition,[7]; [16],-7%
same,growth inhibition,[7]; at 11.0 µM,6%
same,growth inhibition,[7]; at 33.0 µM,24%
same,growth inhibition,[7]; [17],14%
same,growth inhibition,[7]; at 50.0 µM,-11.6%
same,growth inhibition,[7]; at 100.0 µM,44%
same,growth inhibition,[8]; at 1.2 µM,-3%
same,growth inhibition,[8]; at 3.7 µM,-1%
same,growth inhibition,[8]; [16],20%
same,growth inhibition,[8]; at 11.0 µM,2%
same,growth inhibition,[8]; at 33.0 µM,8%
same,growth inhibition,[8]; [17],41%
same,growth inhibition,[8]; at 50.0 µM,-11.2%
same,growth inhibition,[8]; at 100.0 µM,30%
same,growth inhibition,[9]; [16],12%
same,growth inhibition,[9]; [17],64%
same,growth inhibition,[9]; at 50.0 µM,-5.1%
same,growth inhibition,[10]; at 1.2 µM,-5%
same,growth inhibition,[10]; at 3.7 µM,-8%
same,growth inhibition,[10]; at 11.0 µM,-5%
same,growth inhibition,[10]; at 33.0 µM,2%
same,growth inhibition,[10]; at 100.0 µM,27%
same,growth inhibition,[11]; [16],-27%
same,growth inhibition,[11]; [17],3%
same,growth inhibition,[11]; at 50.0 µM,-23.3%
same,growth inhibition,[12]; at 1.2 µM,-6%
same,growth inhibition,[12]; at 3.7 µM,-9%
same,growth inhibition,[12]; [16],-42%
same,growth inhibition,[12]; at 11.0 µM,-8%
same,growth inhibition,[12]; at 33.0 µM,-1%
same,growth inhibition,[12]; [17],38%
same,growth inhibition,[12]; at 50.0 µM,98.2% (active)
same,growth inhibition,[12]; at 100.0 µM,20%
same,growth inhibition,[13]; at 1.2 µM,-1%
same,growth inhibition,[13]; at 3.7 µM,-1%
same,growth inhibition,[13]; at 11.0 µM,4%
same,growth inhibition,[13]; at 33.0 µM,19%
same,growth inhibition,[13]; at 100.0 µM,45%
same,growth inhibition,[14]; at 1.2 µM,-4%
same,growth inhibition,[14]; at 3.7 µM,-1%
same,growth inhibition,[14]; at 11.0 µM,6%
same,growth inhibition,[14]; at 33.0 µM,22%
same,growth inhibition,[14]; at 100.0 µM,59%
same,growth inhibition,[1]; at 1.2 µM,2%
same,growth inhibition,[1]; at 3.7 µM,1%
same,growth inhibition,[1]; at 11.0 µM,6%
same,growth inhibition,[1]; at 33.0 µM,25%
same,growth inhibition,[1]; at 100.0 µM,54%
same,growth inhibition,[2]; [16],-26%
same,growth inhibition,[2]; [17],55%
same,growth inhibition,[2]; at 50.0 µM,7%
same,growth inhibition,[3]; at 1.2 µM,-1%
same,growth inhibition,[3]; at 3.7 µM,7%
same,growth inhibition,[3]; at 11.0 µM,9%
same,growth inhibition,[3]; at 33.0 µM,21%
same,growth inhibition,[3]; at 100.0 µM,51%
O=C(CCCN1CCC2(CC1)OC(=O)N(c1ccccc1)C2=O)c1ccccc1,growth inhibition,[4]; at 1.2 µM,43%
same,growth inhibition,[4]; at 3.7 µM,45%
same,growth inhibition,[4]; at 11.0 µM,53%
same,growth inhibition,[4]; at 33.0 µM,52%
same,growth inhibition,[4]; at 100.0 µM,63%
same,growth inhibition,[5]; at 1.2 µM,44%
same,growth inhibition,[5]; at 3.7 µM,29%
same,growth inhibition,[5]; at 11.0 µM,33%
same,growth inhibition,[5]; at 33.0 µM,26%
same,growth inhibition,[5]; at 100.0 µM,26%
same,growth inhibition,[6]; at 1.2 µM,29%
same,growth inhibition,[6]; at 3.7 µM,44%
same,growth inhibition,[6]; at 11.0 µM,56%
same,growth inhibition,[6]; at 33.0 µM,65%
same,growth inhibition,[6]; at 100.0 µM,74% (active)
same,growth inhibition,[7]; at 1.2 µM,31%
same,growth inhibition,[7]; at 3.7 µM,50%
same,growth inhibition,[7]; [16],31%
same,growth inhibition,[7]; at 11.0 µM,60%
same,growth inhibition,[7]; at 33.0 µM,65%
same,growth inhibition,[7]; [17],64%
same,growth inhibition,[7]; at 50.0 µM,83.9% (active)
same,growth inhibition,[7]; at 100.0 µM,67%
same,growth inhibition,[8]; at 1.2 µM,44%
same,growth inhibition,[8]; at 3.7 µM,45%
same,growth inhibition,[8]; [16],37%
same,growth inhibition,[8]; at 11.0 µM,60%
same,growth inhibition,[8]; at 33.0 µM,61%
same,growth inhibition,[8]; [17],60%
same,growth inhibition,[8]; at 50.0 µM,47.2%
same,growth inhibition,[8]; at 100.0 µM,59%
same,growth inhibition,[15]; at 1.2 µM,53%
same,growth inhibition,[15]; at 3.7 µM,63%
same,growth inhibition,[15]; at 11.0 µM,74% (active)
same,growth inhibition,[15]; at 33.0 µM,79% (active)
same,growth inhibition,[15]; at 100.0 µM,90% (active)
same,growth inhibition,[9]; [16],48%
same,growth inhibition,[9]; [17],69%
same,growth inhibition,[9]; at 50.0 µM,85.9% (active)
same,growth inhibition,[10]; at 1.2 µM,45%
same,growth inhibition,[10]; at 3.7 µM,63%
same,growth inhibition,[10]; at 11.0 µM,72% (active)
same,growth inhibition,[10]; at 33.0 µM,71% (active)
same,growth inhibition,[10]; at 100.0 µM,76% (active)
same,growth inhibition,[12]; at 1.2 µM,20%
same,growth inhibition,[12]; at 3.7 µM,29%
same,growth inhibition,[12]; [16],53%
same,growth inhibition,[12]; at 11.0 µM,35%
same,growth inhibition,[12]; at 33.0 µM,38%
same,growth inhibition,[12]; [17],67%
same,growth inhibition,[12]; at 50.0 µM,79.4% (active)
same,growth inhibition,[12]; at 100.0 µM,50%
same,growth inhibition,[13]; at 1.2 µM,7%
same,growth inhibition,[13]; at 3.7 µM,24%
same,growth inhibition,[13]; at 11.0 µM,32%
same,growth inhibition,[13]; at 33.0 µM,38%
same,growth inhibition,[13]; at 100.0 µM,40%
same,growth inhibition,[14]; at 1.2 µM,35%
same,growth inhibition,[14]; at 3.7 µM,66%
same,growth inhibition,[14]; at 11.0 µM,71% (active)
same,growth inhibition,[14]; at 33.0 µM,70% (active)
same,growth inhibition,[14]; at 100.0 µM,73% (active)
same,growth inhibition,[1]; at 1.2 µM,53%
same,growth inhibition,[1]; at 3.7 µM,67%
same,growth inhibition,[1]; at 11.0 µM,71% (active)
same,growth inhibition,[1]; at 33.0 µM,72% (active)
same,growth inhibition,[1]; at 100.0 µM,75% (active)
same,growth inhibition,[3]; at 1.2 µM,63%
same,growth inhibition,[3]; at 3.7 µM,70% (active)
same,growth inhibition,[3]; at 11.0 µM,78% (active)
same,growth inhibition,[3]; at 33.0 µM,80% (active)
same,growth inhibition,[3]; at 100.0 µM,77% (active)

# Source: PubChem BioAssay (NCI)
